Only some compounds are listed: those with a hit (about 19% of all), similar ones and a draw of the others.
HT1080-NT tox: qHTS for induction of synthetic lethality in tumor cells producing 2HG: qHTS for the HT-1080-NT fibrosarcoma cell line; HT-1080-NT fibrosarcoma viability, CellTiter-Glo ATP luminescence, 48 h; Potency, µM (series often up to 46.1 µM), without a hit: at the top dose activity, negative = less viability, actives largely listed as cytotoxic; 360,000 compounds, 1.6% hits;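 also: NT is the 2HG producing partner of a matched IDH1 knockdown line; potency is read from the fitted curve at half-maximal effect; 0% = DMSO-treated cells and -100% = media-only wells without cells; nearly all actives have a fitted effect of over 55% in size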
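Viability of the 2HG-overproducing fibrosarcoma line after 48 hours of compound exposure at 37 degrees C was determined by luminescence with CellTiter-Glo, and concentration-effect curves were then fitted and categorized.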
TDP1 cell CPT: qHTS for Inhibitors of human tyrosyl-DNA phosphodiesterase 1 (TDP1): qHTS in cells in presence of CPT. chicken DT40 Tdp1-/-;hTDP1 cells + 20 nM CPT, ATP luminescence, 48 h. Potency, µM (series often up to 46.2 µM), for the others: at the highest dose activity change, negative = growth inhibition, actives largely listed as inhibitors. 420,000 compounds, 12% hits; also: potency is read from the fitted curve at half-maximal effect; nearly all actives have a fitted effect of over 55% in size
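Cell growth measured by CellTiter-Glo luminescence after a minimum 48 h, 37 C compound exposure with 20 nM CPT in Tdp1-knockout DT40 cells stably expressing hTDP1, seeded 400/well; qHTS titration format.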
IL1B secr inh: qHTS for Inhibitors of Inflammasome Signaling: IL-1-beta AlphaLISA Primary Screen | 360,000 compounds, 4.7% hits | THP-1 LPS/ATP IL-1B secretion, AlphaLISA, 16 h; hits give low values | activity change, % at 57.5 µM; in the data active = activity change below about -50%; inconclusive = mostly about -30% to -49%
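Secreted IL-1B measured by AlphaLISA bead assay after 16 h compound exposure of THP-1 cells; compounds (final up to 57.5 uM) added 1 h before LPS (250 ng/mL) and ATP (1.25 mM) stimulation; lower signal means less secretion.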
ELG1 DNA repair: qHTS screen for small molecules that inhibit ELG1-dependent DNA repair in human embryonic kidney (HEK293T) cells expressing luciferase-tagged ELG1 | HEK293T ELG1-luciferase reporter, luminescence, 16 h; DNA damage induced by 5-fluorouridine | Potency, µM (series often up to 46.1 µM), for the others: at the highest dose activity change, negative = inhibition, usual class: inhibitors | 330,000 compounds, 2.3% hits; also: potency is read from the fitted curve at half-maximal effect; nearly all actives have a fitted effect of over 55% in size
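In this reporter screen, reduction of luminescence relative to DMSO vehicle indicated activity. Compounds and 5-fluorouridine were added together to 2,000 cells per well, incubated for 16 hr at 37 °C, then developed with ONE-Glo.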
TDP1 cell noCPT: qHTS for Inhibitors of human tyrosyl-DNA phosphodiesterase 1 (TDP1): qHTS in cells in absence of CPT | DT40 Tdp1-/- hTDP1 cells, no CPT, ATP luminescence, 48 h | Potency, µM (titrated, usually from 46.2 µM), without a hit: top-dose activity change, negative = growth inhibition, usual class: inhibitors | 420,000 compounds, 15% hits | AID 686978, 2013; also: potency is read from the fitted curve at half-maximal effect; nearly all actives have a fitted effect of over 55% in size
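No-CPT arm: Tdp1-/-;hTDP1 DT40 cells (400/well) plus compounds, incubated ≥48 hr at 37 °C. Readout CellTiter-Glo luminescence.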
HT1080 IDH1KD tx: qHTS for induction of synthetic lethality in tumor cells producing 2HG: qHTS for the HT-1080-IDH1KD cell line. Potency, µM (doses to about 46.1 µM), without a hit: top-dose activity, negative = toxicity, usual class: cytotoxic. AID 686971, 2013. HT-1080 IDH1 knockdown viability, ATP luminescence, 48 h. 360,000 compounds, 2% hits;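 also: potency is read from the fitted curve at half-maximal effect; 0% = DMSO wells and -100% = cell-free medium wells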
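Knockdown cells (IDH1KD HT-1080) received compounds 2 h after plating at 750 cells/well and were kept 48 h at 37 °C in 5% FBS RPMI. A CellTiter-Glo luminescence read gave % activity for curve fitting.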
Starred values were filed as active, the others as inactive. Unless noted, calls follow the shape of the dose curve; as a rule, active = well fitted curve in the direction sought with a large enough effect; inconclusive = small, poorly fitted or top-dose-only effect, or another doubt; inactive = no such curve, though single readings can be large; an effect the other way counts as inactive or inconclusive. Unless noted, % is scaled to controls: 0 for no effect and ±100 for the full control effect.

Screening CCCCNC(=S)N(Cc1ccco1)Cc1cc2cc3c(cc2[nH]c1=O)OCCO3 returned HT1080-NT tox 6%, TDP1 cell CPT 7%, IL1B secr inh 31, ELG1 DNA repair 15µM*, TDP1 cell noCPT 10% and HT1080 IDH1KD tx 5%.
C=CCc1cccc(/C=C/c2cc(=O)c3ccccc3[nH]2)c1O was read as HT1080-NT tox -6%, TDP1 cell CPT 7.3µM*, IL1B secr inh -17, ELG1 DNA repair inconclusive, TDP1 cell noCPT 7.3µM* and HT1080 IDH1KD tx -13%.
Cc1ccn2cc(-c3ccc(NC(=O)c4ccco4)cc3)nc2c1 was read as HT1080-NT tox 4%, TDP1 cell CPT inconclusive, IL1B secr inh -92*, ELG1 DNA repair inconclusive, TDP1 cell noCPT inconclusive and HT1080 IDH1KD tx -3%.
Screening Cc1cc(C(=O)COC(=O)c2ccc(CO)cc2)c(C)n1CC1COc2ccccc2O1 (stereo not drawn) returned HT1080-NT tox -14%, TDP1 cell CPT 23µM*, IL1B secr inh -1, ELG1 DNA repair inconclusive, TDP1 cell noCPT inconclusive and HT1080 IDH1KD tx -29%.
`Cc1cc(-n2c(C)cc(C(=O)COc3ccc([N+](=O)[O-])cc3)c2C)no1` gave HT1080-NT tox 0%, TDP1 cell CPT inconclusive, IL1B secr inh -11, ELG1 DNA repair inconclusive, TDP1 cell noCPT inconclusive and HT1080 IDH1KD tx -2%.
Screening COc1ccc(C(=O)N2CCN(c3ccc(C)cc3)CC2)cc1OC returned HT1080-NT tox -3%, TDP1 cell CPT inconclusive, IL1B secr inh 24, ELG1 DNA repair -18%, TDP1 cell noCPT inconclusive and HT1080 IDH1KD tx 1%.
`CCc1cccc(NC(c2ccccc2)c2nnc(-c3ccccc3F)o2)c1` (stereo not drawn) gave TDP1 cell CPT inconclusive and TDP1 cell noCPT 21µM*.
`CC(=O)Nc1ccc(NC(=O)C2(c3cccs3)CCOCC2)cc1` gave TDP1 cell CPT -7% and TDP1 cell noCPT -17%.
CN(C)S(=O)(=O)Oc1cccc(C(=O)Nc2ccc(Cl)cc2)c1 was read as HT1080-NT tox 2%, TDP1 cell CPT 8.2µM*, IL1B secr inh -63*, ELG1 DNA repair inconclusive, TDP1 cell noCPT 12µM* and HT1080 IDH1KD tx inconclusive.
For COc1cc([N+](=O)[O-])cc(/C=N/NC(=O)c2ccc(C)nc2)c1O the results were HT1080-NT tox -2%, TDP1 cell CPT 5.2µM*, IL1B secr inh 0, ELG1 DNA repair -11%, TDP1 cell noCPT 2.9µM* and HT1080 IDH1KD tx -19%.
`CC1(C(=O)Nc2ccc3[nH]ncc3c2)CCN1C(=O)CCc1ccccc1` (stereo not drawn) gave HT1080-NT tox 16%, TDP1 cell CPT inconclusive, IL1B secr inh -7, TDP1 cell noCPT inconclusive and HT1080 IDH1KD tx 19%.
Screening Cc1cc(C(=O)CN2C(=O)C(=O)N(Cc3ccccc3)C2=O)c(C)n1Cc1ccccc1 returned HT1080-NT tox 1%, TDP1 cell CPT inconclusive, IL1B secr inh -9, ELG1 DNA repair 16%, TDP1 cell noCPT inconclusive and HT1080 IDH1KD tx -5%.
For COc1ccccc1N1CCN(C(=O)C(C)N(c2ccc(C)cc2)S(C)(=O)=O)CC1 (stereo not drawn) the results were HT1080-NT tox 1%, TDP1 cell CPT inconclusive, IL1B secr inh 23, ELG1 DNA repair inconclusive, TDP1 cell noCPT inconclusive and HT1080 IDH1KD tx -1%.
Screening COCCNC(=O)/C(C#N)=C/c1ccc(SC)cc1 returned HT1080-NT tox -7%, TDP1 cell CPT -12%, IL1B secr inh inconclusive, ELG1 DNA repair inconclusive, TDP1 cell noCPT inconclusive and HT1080 IDH1KD tx -11%.
For Cc1ccc(S(=O)(=O)NCCCNS(=O)(=O)c2ccccc2[N+](=O)[O-])cc1 the results were HT1080-NT tox 0%, TDP1 cell CPT inconclusive, IL1B secr inh -3, ELG1 DNA repair -6%, TDP1 cell noCPT -22% and HT1080 IDH1KD tx -4%.
Screening CC(C)(C)OC(=O)N1CCN(C(=O)c2[nH]cnc2C(=O)Nc2ccc(Cl)cc2)CC1 returned HT1080-NT tox 20%, TDP1 cell CPT inconclusive, IL1B secr inh -52*, ELG1 DNA repair 21µM*, TDP1 cell noCPT inconclusive and HT1080 IDH1KD tx 16%.
For COc1ccc(C(C(=O)NC(C)(C)C)n2c(-c3ccc(C(F)(F)F)cc3)nc3ccccc32)cc1 (stereo not drawn) the results were HT1080-NT tox 7%, TDP1 cell CPT 16µM*, IL1B secr inh 10, TDP1 cell noCPT inconclusive and HT1080 IDH1KD tx 9%.
CCC(c1nnnn1Cc1ccccc1)N1CCN(C(=O)c2ccco2)CC1 (stereo not drawn) was read as HT1080-NT tox 8%, TDP1 cell CPT -14%, IL1B secr inh 6, ELG1 DNA repair 4%, TDP1 cell noCPT -27% and HT1080 IDH1KD tx 13%.
Screening CCOC(=O)c1ccc(NC(=O)CCc2nnc3ccc(N4CCCC4)nn23)cc1 returned HT1080-NT tox -5%, TDP1 cell CPT 26µM*, IL1B secr inh 2, ELG1 DNA repair inconclusive, TDP1 cell noCPT inconclusive and HT1080 IDH1KD tx 0%.
`CCN(CC(=O)NCc1ccc(F)cc1)C(=O)c1cccc(S(=O)(=O)N(C)c2ccc(OC)cc2)c1` gave HT1080-NT tox 1%, TDP1 cell CPT inconclusive, IL1B secr inh 0, TDP1 cell noCPT inconclusive and HT1080 IDH1KD tx 0%.
CC(C)Cc1nc2cc(NS(=O)(=O)N(C)C)cc(C(=O)N3CCc4sccc4C3)c2n1C was read as TDP1 cell CPT 5% and TDP1 cell noCPT 0%.
For Cc1sc2ncnc(N3CCN(CCOc4ccc(Cl)cc4)CC3)c2c1C the results were HT1080-NT tox inconclusive, TDP1 cell CPT 2.5µM*, IL1B secr inh -58*, ELG1 DNA repair inconclusive, TDP1 cell noCPT 2.5µM* and HT1080 IDH1KD tx inconclusive.
For CC(=O)Nc1ccc2nc(SCCOc3ccccc3Cl)sc2c1 the results were TDP1 cell CPT inconclusive and TDP1 cell noCPT 23µM*.
N#Cc1c(-c2ccccc2)nc(SCC(=O)Nc2ccc(OC(F)(F)Cl)cc2)[nH]c1=O was read as HT1080-NT tox 8%, TDP1 cell CPT inconclusive, IL1B secr inh -15, ELG1 DNA repair inconclusive, TDP1 cell noCPT -11% and HT1080 IDH1KD tx -2%.

Bioassay records: PubChem, National Center for Advancing Translational Sciences (NCATS)
